This is part of a sample that, as a whole, favours compounds with a hit. Of some 83,000 tested, about 20% had one in any assay.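 How to read the values: 0–100, growth inhibition (40 = 60% inhibited); 0, no net growth; -100 to 0, cell death (-40 = 40% of starting cells died; -100 = all dead).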 A number with no mark means an inactive call. The source made the active and inactive calls. How the source made its calls: active means growth percent below 10; inactive means the rest.

Holding throughout (assay): NCI-60 one-dose screen, 48 h (100 = growth as untreated, 0 = no growth, -100 = all killed)
What all share (conditions): 10 µM unless noted

Experiment [1] relates to NCI-H23 lung.
The test system of experiment [2] is NCI-H226 lung.
Experiment [3] concerns NCI-H322M lung.
Experiment [4] deals with HOP-62 NSCLC.
Experiment [5] has as its system NCI-H460 lung.
Experiment [6] deals with HOP-92 NSCLC.
In experiment [7] the test system is NCI-H522 lung.
In experiment [8] the test system is A549/ATCC NSCLC.
The test system of experiment [9] is 786-0 renal.
In experiment [10] the test system is COLO 205 colon.
Experiment [11] deals with DU-145 prostate.
The test system of experiment [12] is K-562 leukemia.
Experiment [13] concerns MALME-3M melanoma.
The test system of experiment [14] is MDA-MB-231 breast.
Experiment [15] deals with RXF 393 renal.
Experiment [16] has as its system SF-268 CNS.
In experiment [17] the test system is SF-295 CNS.
Experiment [18] relates to SF-539 CNS.
In experiment [19] the test system is UACC-257 melanoma.
Experiment [20] concerns M14 melanoma.

In the case of `Nc1ccc(S(=O)(=O)Nc2cc(I)cc(I)c2)cc1`, the growth in [1] is 93.6%; in [2], 113%; in [3], 94.8%; in experiment [4] it was 91.1%; in experiment [5] it was 109%; in experiment [6], 79.2%. The growth in experiment [7] was 90.1%; in [8], 112%; in [9] it was 95.5%; in experiment [10] it was 123%; in [11], 124%; in experiment [12], 78.5%. Also, the growth in experiment [13] was 118%; in [14], 102%; in [15], 97.2%; in experiment [16] it was 108%; in experiment [17], 113%; in experiment [18], 111%. Also, the values for the growth in [19] and in experiment [20] were 99.7% and 110%, respectively.

Regarding `COc1ccc(OC)c(NCC(=O)n2nc(/C=C\c3ccc(O)c(OC)c3)cc2/C=C\c2ccc(O)c(OC)c2)c1`, the growth in experiment [1] was 19.1%; in experiment [2] it was 29%; in [3], 29.5%; in experiment [4], 11.8%; in [5] it was 8.27% (active); in [6], 34.5%. Besides, the growth was -19.3% (active) in experiment [7]; 21.4% in experiment [8]; -7.3% (active) in experiment [9]; -46.8% (active) in experiment [10]; 22.9% in experiment [11]; 4.4% (active) in [12]. For the same compound, the growth in [13] is 23.3%; in experiment [14], 15.7%; in experiment [15], -49.5% (active); in experiment [16], 23.1%; in [17], 24%; in experiment [18] it was 0.158% (active). Besides, the growth in experiment [19] is 30.2%; in experiment [20] it was 16.5%.

On to `CCCCOc1nc2ccc(Cl)cc2cc1/C=C/C(=O)/C=C/c1ccc(OC)cc1`, for which the growth is 95.9% in experiment [1]; 99.6% in experiment [2]; 95.6% in experiment [3]; 110% in experiment [4]; 98.4% in [5]; 93.4% in experiment [6]. Also, the growth in experiment [7] is 77.5%; in [8], 92.1%; in experiment [9], 110%; in [10], 93.1%; in experiment [11], 93.8%; in experiment [12], 87%. Also, the growth in experiment [13] was 100%; in experiment [14], 106%; in experiment [15], 119%; in [16], 95.4%; in experiment [17], 113%; in experiment [18], 104%. For the same compound, the growth in [19] was 89.7%; in experiment [20], 66.3%.

Turning to `CCCCCCCCN(CCCCCCCC)CC(O)c1cc(-c2ccccc2)nc2ccc(OC)cc12` (stereo not given), the growth in experiment [1] is 67.1%; in experiment [2], 88.1%; in experiment [3] it was 106%; in experiment [4] it was 95.4%; in experiment [5] it was 98.9%; in experiment [6], 70.1%. In addition, the growth in experiment [7] was 77.5%; in experiment [8] it was 78.6%; in experiment [9], 82.6%; in [10], 85.7%; in [11] it was 82.6%; in experiment [12] it was 52.2%. The growth is 91.3% in experiment [13]; 63.7% in [14]; 90.2% in experiment [15]; 38.3% in experiment [16]; 93.8% in experiment [17]; 0.739% (active) in experiment [18]. Also, the growth in experiment [19] is 83.2%; in experiment [20], 24.7%.

For `CN(C)CCS(=O)(=O)Nc1cc(-c2ccc3ncnc(Nc4ccc(F)c(Cl)c4)c3c2)cnc1Cl`, the growth is -10.1% (active) in experiment [1]; 1.48% (active) in [2]; -21.5% (active) in experiment [3]; -5.38% (active) in [4]; 7.68% (active) in experiment [5]; -21.4% (active) in experiment [6]. For the same compound, the growth in experiment [7] is -17.7% (active); in experiment [8] it was -31.7% (active); in experiment [9] it was 12.8%; in experiment [10], -80% (active); in [11] it was -3.31% (active); in [12], 9.31% (active). For the same compound, the growth was -23.2% (active) in [13]; -26.8% (active) in experiment [14]; -47.2% (active) in [15]; -20.9% (active) in experiment [16]; 10.1% in experiment [17]; -22.2% (active) in experiment [18]. Moreover, the growth in [19] was -0.224% (active); in experiment [20], 4.73% (active).

For the compound `CN(C)CCNc1nc2ccccc2c2c(=O)c3ccccc3sc12`, the growth in experiment [1] was 31.8%; in [2] it was 36.5%; in [3] it was 43.1%; in experiment [4] it was 21.7%; in experiment [5] it was 1.33% (active); in experiment [6], 4.02% (active). Besides, the growth in experiment [7] was 14.4%; in [8] it was 13.2%; in experiment [9], 28.6%; in [10], -79.6% (active); in experiment [11] it was 8.96% (active); in [12], -35.1% (active). The growth in experiment [13] is 12.2%; in [14] it was -11.6% (active); in [15], 6.42% (active); in [16] it was 26.3%; in experiment [17], 0.247% (active); in experiment [18], 36.7%. The growth was 28.8% in experiment [19] and -54.7% (active) in experiment [20].

Consider `CC(/C=C/C=C(\C)[C@H](O)[C@H](C)C(=O)O[C@H]1C[C@H](C)C=C2C=C[C@@]3(C)O[C@@H](O)CC(=O)[C@]3(C)[C@H]21)=C\C=C\C(=O)O`, for which the growth in experiment [1] is -6.25% (active); in experiment [2] it was -3.28% (active); in experiment [3] it was 4.63% (active); in experiment [4], -3.68% (active); in experiment [5], 2.9% (active); in experiment [6] it was -14.2% (active). For the same compound, the growth in experiment [7] is -11.8% (active); in experiment [8] it was 3.63% (active); in experiment [9] it was 1.96% (active); in [10], -55.9% (active); in [11] it was 4.82% (active); in experiment [12], 5.89% (active). Also, the growth is -57% (active) in experiment [13]; 19.8% in experiment [14]; -49.5% (active) in experiment [15]; 7.59% (active) in experiment [16]; 2.34% (active) in experiment [17]; -15.9% (active) in [18]. Moreover, the growth was 2.06% (active) in experiment [19] and -51.3% (active) in [20].

Take `OC(COc1ccccc1Cl)CN1CCN(c2ccc(Cl)cc2)CC1` (stereo not given): the growth in experiment [1] is 107%; in [2], 94.5%; in experiment [3] it was 101%; in experiment [4], 108%; in [5] it was 104%; in experiment [6], 85.8%. For the same compound, the growth is 92.6% in experiment [7]; 112% in experiment [8]; 106% in [9]; 116% in experiment [10]; 110% in experiment [11]; 115% in experiment [12]. Besides, the growth is 110% in experiment [13]; 103% in experiment [14]; 94.3% in experiment [15]; 104% in experiment [16]; 97.9% in experiment [17]; 90.6% in [18]. Also, the figures for the growth in [19] and in [20] were 109% and 105%, respectively.
